Screening results as filed in PubChem BioAssay.
HCMV antiviral: inhibitors of human cytomegalovirus | activity change, negative = inhibition, % at 57.5 µM | AID 1259415 | HFF cells, HCMV-luciferase reporter, 72 h; hits give low values | 4.5% of 410,000 active; in the data active means activity change below about -60%; inconclusive means no clear call, values can overlap the other calls; inactive means above about -39%
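Steps: HFFs plated, 16 h 37C; compounds added; HCMV-luciferase added to MOI 1 PFU/cell; 72 h 37C; OneGlo reagent, 5 min room temperature; luminescence read, normalized to controls.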
LASV entry inh: Lassa virus entry inhibition. 1.2% of 300,000 active. Lassa virus pseudotype entry inhibition, cell reporter. Potency, µM (titrated, usually from 37.9 µM), hits mostly inhibitors; calls by dose curve; tested in HEK293 cells; further: nearly all actives have a fitted effect of over 50% in size
FMDV inh: blocks foot and mouth disease virus | 1.2% of 410,000 active | AID 1159524 | FMDV antiviral cell-based qHTS | Potency, µM (top dose mostly 57.9 µM), usual class: inhibitors; calls by dose curve; tested in HEK293T cells; further: read-out not given here; nearly all actives have a fitted effect of over 45% in size
VACV mCherry inh: inhibitors of vaccinia virus infection (mCherry reporter signal). 0.63% of 310,000 active. Vaccinia virus mCherry reporter infection, fluorescence. Potency, µM (highest dose often 36.5 µM), most hits filed as inhibitors; calls by dose curve; tested in A549 cells; further: nearly all actives have a fitted effect of over 35% in size
VACV Venus inh: vaccinia inhibition (Venus reporter); 0.46% of 330,000 active; Vaccinia virus Venus reporter expression, fluorescence; Potency, µM (top dose mostly 36.5 µM), usual class: inhibitors; calls by dose curve; tested in A549 cells; further: nearly all actives have a fitted effect of over 30% in size
Marburg entry inh: blocks Marburg virus binding to or entry into cells. 1.8% of 300,000 active. Potency, µM (doses to about 37.8 µM), actives largely listed as inhibitors. Marburg virus pseudotyped entry inhibition, cell reporter; calls by dose curve; tested in HEK293 cells
Hits are given with their value; . = inactive; ? = inconclusive; / = no result given; + = active, no number; ! = not active in a repeat; [ ] = remark or other dose. A selection: hits, their analogues and other compounds. The true share with any hit is near 6.5%.

SMILES	HCMV antiviral	LASV entry inh	FMDV inh	VACV mCherry inh	VACV Venus inh	Marburg entry inh
CS(=O)(=O)c1ccc(C(=O)OCc2nnc(-c3ccccc3)o2)cc1[N+](=O)[O-]	.	?	.	.	?	3.2µM
Cc1nc(SCC(=O)NCC2CCCO2)c2c3c(sc2n1)CCCC3 (centres undefined)	.	.	.	.	.	.
Cc1cnc(-n2ncc(C(=O)N(C)Cc3cccc4ncccc34)c2C(C)C)nc1-c1ccc(F)cc1	/	/	.	.	.	/
COc1ccc(CNCCC(c2ccc(OC(C)C)cc2)c2ccccc2OC)cc1 (centres undefined)	-98.6	/	.	/	/	/
O=C(Nc1ncnc2nc[nH]c12)c1ccccc1	/	/	/	.	.	/
CSc1c2c(n(CC3CCCCC3)c1CC(=O)NC1CCCCC1)CCCC2	/	/	/	/	/	.
COCCOC(=O)C1=C(C)NC(C)=C(C(=O)OC(C)C)C1c1cccc([N+](=O)[O-])c1 (centres undefined)	?	?	.	.	.	5.6µM!
O=[N+]([O-])c1cccc(COc2ccc(CN3CCCCC3)cc2)c1	.	/	.	.	.	/
Cc1ccccc1C(=O)NC(C)c1nnc2n1CCN(Cc1ccc(F)cc1)CC2 (centres undefined)	/	/	.	.	.	/
Cc1cc2c(c(-c3cnccn3)c1)OC(CNC(=O)c1c(F)cccc1Cl)C2 (centres undefined)	/	/	.	.	.	/
Cc1nc2c(c(=O)n1CCC1=CCCCC1)c1nc3ccccc3nc1n2/N=C/c1ccccc1	/	?	.	/	/	.
COC(=O)C1=C(C)N(Cc2ccccc2)C(=NCc2ccccc2)N[C@H]1c1cccc(C(F)(F)F)c1	/	/	?	?	14µM	/
Cc1cc(=O)[nH]c2ccc(O)cc12	/	/	/	.	.	/
N#CC(=C(O)COC(=O)CCC1CCCCC1)c1nc2ccccc2[nH]1	.	.	.	.	.	.
Cc1cc(/C=N/NC(=O)c2cccs2)c(C)n1-c1ccccc1	?	2.1µM	13µM	/	/	?
CCN(CC)S(=O)(=O)c1ccc(N2CCOCC2)c(NC(=O)C(=O)c2c(-c3ccccc3)cc3ccccn23)c1	.	?	.	/	/	?
COC(=O)N/N=C/c1ccc([N+](=O)[O-])s1	.	?	.	.	?	?
CCc1cc(C(=O)NCCN2Cc3ccccc3OC(c3ccsc3)C2)n(C)n1 (centres undefined)	/	/	.	.	.	/
OC(CN1CCOCC1)Cn1c(-c2cccc(Cl)c2)nc2ccccc21 (centres undefined)	-101.8	.	.	/	/	.
Cc1ccc(-n2c(=O)c3c(c4cc(C)ccc4n3C)n(Cc3ccc(F)cc3)c2=O)cc1	.	.	.	.	.	/
O=C(N/N=C/c1ccc(-c2cccc(C(F)(F)F)c2)o1)c1ccccc1Br	-62.0	?	/	.	.	.
N/C(=N\OC(=O)c1ccc2ccccc2c1)c1ccccn1	-83.4	?	.	.	.	?
Cn1cnc2nc(NCCO)nc(NCc3ccccc3)c21	/	/	.	.	.	/
Fc1ccccc1CNc1nc(NCC2CC2)nc2ccsc12	-87	/	.	.	.	/
CCOC(=O)c1cnc(-n2nc(C)cc2C)nc1Nc1ccc(OC)cc1	.	?	.	/	/	?
SMILES	HCMV antiviral	LASV entry inh	FMDV inh	VACV mCherry inh	VACV Venus inh	Marburg entry inh
O=C(CSc1nnc(-c2cccs2)o1)c1cccs1	.	.	/	?	?	.
Cc1ccc(OCC(=O)Nc2ccc3c(c2)nc(CCN2CCCCC2)n3C)cc1	-72	/	.	/	/	/
O=C(c1cc(-c2ccc(Br)cc2)nc2ccccc12)N1CCN(c2ccccc2O)CC1	.	?	.	14.1µM	?	?
CC(=O)C(=Cc1ccc(-c2ccccc2)cc1)C(=O)c1ccccc1	.	/	22.4µM	.	.	/
N#C/C(=C\c1ccc(OCc2ccc(C(=O)O)cc2)cc1)C(=O)N1CCOCC1	.	1.8µM	?	/	/	0.92µM
C#CCOCCOCCOCCNc1nc(N2CCN(C(=O)CCCCCCCCCCNC(=O)[C@H]([C@@H](C)CC)n3cc(CCCCN=C(N)N)nn3)CC2)nc(N2CCN(C(=O)CCCCCCCCCCNC(=O)[C@H](CCCCN)n3cc(C)nn3)CC2)n1	/	/	35µM	?	7.1µM	/
CC(C)Oc1ccc(CN2CCC2(C)C(=O)Nc2cccc3cccnc23)cc1 (centres undefined)	-77.9	/	.	.	.	/
CC1Sc2ccc(S(=O)(=O)NCCc3ccccc3)cc2NC1=O (centres undefined)	+	/	.	/	/	/
CCC(=O)N[C@@H]1c2ccccc2C2(CCN(Cc3cnc(N(C)C)s3)CC2)[C@H]1OC	/	/	.	.	.	/
CC(=O)c1ccc(N2CCN(C(=O)CCC(=O)c3cccs3)CC2)cc1	-82	.	.	/	/	.
C[C@@H]1ON(C)[C@H]2C[C@H]3c4[nH]c5cccc(-c6ccc7c(c6)OCO7)c5c4CCN3C(=O)[C@@H]12	.	/	/	/	/	/
CCN(CC)S(=O)(=O)c1ccc(NC(=O)Nc2cccc(C(F)(F)F)c2)cc1	-105.1	?	?	/	/	?
Cc1ccc(OCC(=O)N/N=C\c2cn(C)c3ccccc23)c([N+](=O)[O-])c1	.	?	.	/	/	?
COc1ccc(C(=O)NC(C(=O)NCC2(N3CCCCC3)CCCCC2)C(C)C)cc1 (centres undefined)	-76.4	/	.	/	/	/
COc1ccc(Cl)cc1NC(=O)CSc1cn(CC(=O)N2CCCCC2)c2ccccc12	-71.9	.	?	.	.	/
Cc1ccc(NC(=O)CSc2n[nH]c(-c3ccco3)n2)c(C)c1	.	.	.	.	.	?
Cc1ccc(-n2nc(C(=O)Nc3ccc(Br)cc3C)c(=O)n(C)c2=O)cc1	.	.	.	.	.	/
COc1cc(C2c3c(-c4cc(C)ccc4O)n[nH]c3C(=O)N2Cc2cccnc2)cc(OC)c1OC (centres undefined)	.	?	.	.	.	.
O=C(NCc1ccc(F)cc1)c1cc(S(=O)(=O)N2CCCCC2)ccc1Cl	-101.8	/	.	/	/	/
COc1ccc(-c2nc3cc(C)ccc3cc2CN(C(=O)c2csc(C)n2)C2CC2)cc1OC	/	/	.	.	.	/
COc1ccccc1C(CCNCc1ccc(N(C)C)cc1)c1ccc(OC(C)C)cc1 (centres undefined)	-100.7	/	?	/	/	/
O=[N+]([O-])c1ccc2c(c1)/C(=C/c1ccc(C=S)cc1)C=C2	/	/	/	.	.	/
COCc1[nH]nc2c1[C@@H](c1cccc(OC)c1)C(C#N)=C(N)O2	/	/	/	/	/	.
CCOc1ccc(C(C(=O)NCC2CCCO2)N(C(=O)c2snc(C(N)=O)c2N)c2ccccc2F)cc1 (centres undefined)	.	7.1µM	.	.	.	?
COc1ccc(-c2csc(=NCCO)n2-c2ccccc2)cc1	?	.	18µM	.	.	?
SMILES	HCMV antiviral	LASV entry inh	FMDV inh	VACV mCherry inh	VACV Venus inh	Marburg entry inh
COC(=O)C1=C(C(=O)OC)[C@@H]2Nc3ccccc3[C@@]23C[C@@H](C(=O)OC)N(C(=O)NC2CCCC2)C3=N1	/	/	/	/	/	.
COc1ccccc1-c1nnc(SCC(=O)c2c(N)n(C3CC3)c(=O)[nH]c2=O)o1	.	/	.	/	/	/
CN(C)CCCNC(=O)C[C@H]1C[C@H](C(=O)N2CCCCC2)[C@@]2(C)c3[nH]c4cc(-c5ccco5)ccc4c3CCN2C1=O	.	/	.	?	.	.
CCOc1cc(/C=C2\CN(C)C/C(=C\c3ccc(O)c(OCC)c3)C2=O)ccc1O	-100.0	?	17.8µM	?	?	?
COc1ccc(N(C(=O)c2snc(C(N)=O)c2N)C(C(=O)NCc2ccc(F)cc2)c2ccc(C)o2)c(OC)c1 (centres undefined)	?	8.9µM	.	.	.	13µM
Nc1ncc(Br)cc1S(=O)(=O)Nc1cc(C(F)(F)F)cc(C(F)(F)F)c1	-101	14µM	.	?	?	?
Cn1c(CSCc2ccc(F)cc2)nnc1SCC(=O)N1CCN(c2ccccc2)CC1	-69	?	?	/	?	?
